# High-throughput results (PubChem)
# L3MBTL1 block: qHTS Assay for the Inhibitors of L3MBTL1 | AID 485360, 2010 | AlphaScreen L3MBTL1–H3K9me1 peptide binding | Potency, µM (doses to about 57.1 µM), without a hit: at the highest dose activity, negative = inhibition, hits mostly inhibitors | 230,000 tested, 0.66% active | Lethal(3)malignant brain tumor-like protein 1 (Homo sapiens), Q9Y468; note: potency is the fitted concentration of half-maximal effect; % is set by controls: 0 for no effect and ±100 for the full control effect; nearly all actives have a fitted effect of over 60% in size
#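 Displacement of a biotinylated histone H3(1-15) peptide monomethylated at Lys9 (75 nM) from L3MBTL1 (50 nM) was measured by AlphaScreen after a 30 min room-temperature compound incubation; cefsulodin titration served as intraplate control.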
# JMJD2A Tudor: qHTS Assay for Inhibitors of JMJD2A-Tudor Domain | Lysine-specific demethylase 4A (Homo sapiens), O75164 | AlphaScreen JMJD2A-Tudor / H3K4me3 peptide binding | Potency, µM (titrated, usually from 114 µM), for the others: at the top dose activity change, negative = inhibition, most hits filed as inhibitors | 390,000 tested, 4.4% active | AID 504339, 2011; note: potency is the fitted concentration of half-maximal effect; % is set by controls: 0 for no effect and ±100 for the full control effect; nearly all actives have a fitted effect of over 50% in size
# HP1b chromo inh: HTS for Inhibitors of HP1-beta Chromodomain Interactions with Methylated Histone Tails; AlphaScreen HP1-beta / biotin-H3K9me3 peptide binding; Potency, µM (titrated, usually from 114 µM), without a hit: at the top dose activity change, negative = inhibition, hits mostly inhibitors; 390,000 tested, 0.56% active; AID 540317, 2011; note: potency is the fitted concentration of half-maximal effect; nearly all actives have a fitted effect of over 70% in size
#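 HP1-beta protein (50 nM final) preincubated 30 min at room temperature with biotinylated H3(1-18)K9me3 peptide (50 nM) in PBS pH 7.4, 0.01% Tween-20, then compound added for 30 min. AlphaScreen streptavidin donor/nickel chelate acceptor beads (10 ug/mL final), 30 min dark, luminescence read.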
# PI5P4Ka inh: qHTS for Inhibitors of phosphatidylinositol 5-phosphate 4-kinase (PI5P4K); Phosphatidylinositol 5-phosphate 4-kinase type-2 alpha (Homo sapiens), P48426; PI5P4Kalpha enzyme, ADP-Glo luminescence, 60 min; stronger effect = lower value; max response, %; 330,000 tested, 1.2% active; active = max response of -50% or lower; inconclusive = between -30% and -50%; inactive = -30% or higher; note: value at the top dose of about 77 µM; % is set by controls: 0 for no effect and ±100 for the full control effect
#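 Enzyme plus substrate dispensed, test compounds pinned in, then ATP (5 microM final) added. After 60 min at RT, ADP-Glo reagent 1 for 45 min and reagent 2 for 30 min preceded luminescence imaging.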
# BAZ2B inh: qHTS Assay for Inhibitors of BAZ2B. AID 504333, 2011. Potency, µM (titrated, usually from 114 µM), for inactives: at the top dose activity change, negative = inhibition, actives largely listed as inhibitors. 360,000 tested, 4.4% active. AlphaScreen BAZ2B-H3K14Ac peptide displacement; note: potency is the fitted concentration of half-maximal effect; % is set by controls: 0 for no effect and ±100 for the full control effect; nearly all actives have a fitted effect of over 60% in size
#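 Complex of BAZ2B and biotin-H3K14Ac (50 nM apiece) forms over 30 min at RT, then faces library compounds up to 110 uM for another 30 min; AlphaScreen beads added, 20 min dark incubation, luminescence read.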
# G9a inh: qHTS Assay for Inhibitors of Histone Lysine Methyltransferase G9a | Potency, µM (titrated, usually from 102 µM), inactives show at the top dose activity, negative = inhibition, actives largely listed as inhibitors | Histone-lysine N-methyltransferase EHMT2 (Homo sapiens), Q96KQ7 | 350,000 tested, 8.8% active | G9a H3K9 monomethylation, AlphaScreen, 2 h | AID 504332, 2011; note: potency is the fitted concentration of half-maximal effect; % is set by controls: 0 for no effect and ±100 for the full control effect; nearly all actives have a fitted effect of over 75% in size
#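 Signal arises when biotinylated H3K9 peptide, once monomethylated, bridges streptavidin donor and antibody-captured acceptor beads. Enzyme at 20 nM was preincubated 15 min with test compounds; peptide 500 nM and SAM 20 uM then reacted for 2 h.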
# * hit, by the source's call; ? = inconclusive; . = no result given; [ ] = remark or other dose. Compounds with a hit are over-represented: about 11% of the library has one in this group of screens. Unless noted, calls come from the whole dose curve; as a rule, active = well fitted inhibition curve with a large enough effect; inconclusive = small, poorly fitted or top-dose-only effect; inactive = no such curve, though single readings can be large or run the other way.
SMILES,L3MBTL1 block,JMJD2A Tudor,HP1b chromo inh,PI5P4Ka inh,BAZ2B inh,G9a inh
Cn1c(O)c(C(=O)c2ccccc2Cl)c(=O)n(C)c1=O,1%,89µM*,18%,-30,.,?
O=C(C[N+]12CCC(CC1)C(CO)C2)c1ccc([N+](=O)[O-])cc1 (stereo unspecified),.,-7%,54%,5,-13%,35µM*
Cc1ccc(C(=O)Oc2cc(N)n(S(=O)(=O)c3ccc(F)cc3)n2)cc1,.,11%,51%,-4,4%,13%
Fc1ccccc1N1CCN(Cc2c(F)cccc2F)CC1,-11%[11.4 µM],3.5µM*,?,.,32µM*,1.4µM*
O=C1NC(=S)NC(=O)C1=Cc1c(Cl)cccc1Cl,.,-12%,4%[57 µM],?,.,.
CN(CCOc1ccc(C=C2C(=O)NC(=O)NC2=O)cc1)c1ccccn1,7%,?,20%,?,-23%,45µM*
O=C1CC2OCC=C3CN4CCC56c7ccccc7N1C5[C@H]2[C@H]3C[C@H]46 (stereo partly specified) (tested in a mixture with another compound),.,.,.,.,.,-34%[12.7 µM]
N#Cc1cc2c(nc1SCC(=O)Nc1ccc(F)c(Cl)c1)C1CCN2CC1,.,-13%,16%,.,-5%,-6%[59 µM]
CCN1C(=O)NC(=O)/C(=C\c2cn(CC(=O)N3CCCC3)c3ccccc23)C1=O,.,-14%,15%,-11,2%,-45%
COc1cc(C(=O)OCc2cc(=O)c(O)co2)ccc1OC(F)F,.,-9%,15%,0,?,?
N[C@H](Cn1ccc(=O)c(O)c1)C(=O)O,.,.,.,.,.,18%[21.5 µM]
Cc1cccc(-n2c(/C=C/c3cn(C)c4ccccc34)nc3ccccc3c2=O)c1,.,-33%,24%,.,-2%,12%[59 µM]
Cc1ccc(N2C(=O)NC(=O)C(CCc3ccccn3)(Cc3cccc(Cl)c3Cl)C2=O)cc1 (stereo unspecified),-3%,-9%,4%,-2,2%,-13%
CCCCCCN1CCN(c2ccc(Cl)cc2)CC1,7%,?,?,-6,45µM*,?
C[C@]12CCC(=O)C(O)=C1CC[C@@H]1[C@H]3CCC(=O)[C@@]3(C)CC[C@@H]12,.,.,.,.,.,-35%[2.33 µM]
O=c1c2ccccc2nc(-c2ccco2)n1-c1ccc(Br)cc1,2%,-3%,19%,8,-11%,8%
O=C(NC(=S)N1C[C@H]2C[C@H](C1)c1cccc(=O)n1C2)c1ccc(Cl)cc1,1%,?,11%,4,-7%,?
C=CCN1CC[C@]23c4c5ccc(O)c4O[C@H]2/C(=N/NC(=O)c2ccccc2)CC[C@@]3(O)[C@H]1C5,.,-16%,31%,-11,.,35µM*
CCCC1=Nc2cc(C(=O)NCCc3ccc(OC)cc3OC)ccc2Sc2ccccc21,.,-27%,6%,.,79µM*,-46%[59 µM]
O=C(Nc1ccc2c(c1)OCO2)c1cccn(Cc2cccc([N+](=O)[O-])c2)c1=O,.,-16%,15%,.,-7%,-17%[59 µM]
COc1ccccc1N1CCN(Cc2ccc(SC)cc2)CC1,-10%,28µM*,?,-4,50µM*,10µM*
COc1ccc(OC)c(CN2CCN(C(=O)COc3cccc(C)c3)CC2)c1,-3%,3.5µM*,?,2,?,7.1µM*
CC(C)C[C@H](NC(=O)[C@H](Cc1ccccc1)NC(=O)CNC(=O)[C@H](CS)N(C(=O)[C@@H](N)Cc1ccc(O)cc1)C(C)(C)C)C(=O)N([C@H](C(=O)O)[C@H](C)O)C(C)(C)C,.,.,.,.,.,8%[59 µM]
Cc1ccc2c(CN3CC=C(c4ccccc4)CC3)cc(=O)oc2c1C,-4%,-24%,13%,-9,-1%,50µM*
NC(=NCCC[C@H](N)C(=O)O)N[N+](=O)[O-],.,.,.,.,.,14%[59 µM]
CCOc1ccc(CN(CCc2ccc3c(c2)OCO3)Cc2cccc(OC)c2)cc1,.,6.3µM*,?,.,32µM*,2.2µM*
COc1ccc(C(C)=O)cc1CN1CC=C(c2ccccc2)CC1,.,45µM*,79µM*,-2,50µM*,13µM*
Fc1cccc(CNCCc2c[nH]c3ccccc23)c1,-7%,-15%,26%,2,?,.
